In PubChem BioAssay AID1159580 (chemical genetic matrix, 2015):
Screen size: about 5,500 compounds; about 2,000 (36%) were called active. About 18% were inconclusive and are not listed. No stated cut-off is given here; in the data, active means normalized growth mostly below about 0.91 (no sharp cut-off); inconclusive means no clear call, values can overlap the other calls; inactive means mostly above about 0.92. The list shows a part of the results.

Assay: chemical genetic growth profiling, strain panel (AID 1159580);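 further: tested at 20 µM; growth read once vehicle control cultures reached saturation at 30 °C; 1 = growth at the plate median or of vehicle wells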
Conditions: growth OD

Measured: normalized growth

COc1cc2c(cc1OC)C1Cc3ccc(OC)c(OC)c3CN1CC2 (configuration not stated)
inactive: S. cerevisiae deletion strains, locus YJR066W, strain TOR1, stronger effect = lower value 0.912 | S. cerevisiae deletion strains, locus YKL009W, strain mrt4, stronger effect = lower value 0.988 | S. cerevisiae deletion strains, locus YKL068W, stronger effect = lower value 0.999 | S. cerevisiae deletion strains, locus YKL085W, strain MDH1 (second series), stronger effect = lower value 0.988 | S. cerevisiae deletion strains, locus YKL085W, strain MDH1, stronger effect = lower value 0.988 | S. cerevisiae deletion strains, locus YKL160W, strain elf1, stronger effect = lower value 1.01 | S. cerevisiae deletion strains, locus YKR001C, strain vps1, stronger effect = lower value 1.01 | S. cerevisiae deletion strains, locus YKR026C, strain gcn3, stronger effect = lower value 0.979 | S. cerevisiae deletion strains, locus YKR091W, strain srl3, stronger effect = lower value 0.98 | S. cerevisiae deletion strains, locus YLL001W, strain dnm1, stronger effect = lower value 0.99 | S. cerevisiae deletion strains, locus YLL026W, stronger effect = lower value 0.989 | S. cerevisiae deletion strains, locus YLL041C, strain sdh2, stronger effect = lower value 0.975 | S. cerevisiae deletion strains, locus YLR027C, strain aat2, stronger effect = lower value 0.969 | S. cerevisiae deletion strains, locus YLR039C, strain RIC1, stronger effect = lower value 0.979 | S. cerevisiae deletion strains, locus YLR058C, strain SHM2, stronger effect = lower value 1.01 | S. cerevisiae deletion strains, locus YLR102C, strain apc9, stronger effect = lower value 0.982 | S. cerevisiae deletion strains, locus YLR113W, strain HOG1, stronger effect = lower value 0.978 | S. cerevisiae deletion strains, locus YLR221C, strain rsa3, stronger effect = lower value 0.985 | S. cerevisiae deletion strains, locus YLR258W, strain gsy2, stronger effect = lower value 0.977 | S. cerevisiae deletion strains, locus YLR262C, strain YPT6 (second series), stronger effect = lower value 0.957 | S. cerevisiae deletion strains, locus YLR262C, strain YPT6, stronger effect = lower value 0.918 | S. cerevisiae deletion strains, locus YLR268W, strain sec22, stronger effect = lower value 0.962 | S. cerevisiae deletion strains, locus YLR320W, strain mms22, stronger effect = lower value 0.982 | S. cerevisiae deletion strains, locus YLR330W, strain CHS5, stronger effect = lower value 1.01 | S. cerevisiae deletion strains, locus YLR342W, strain FKS1 (second series), stronger effect = lower value 0.957 | S. cerevisiae deletion strains, locus YLR342W, strain FKS1, stronger effect = lower value 0.968 | S. cerevisiae deletion strains, locus YLR357W, strain rsc2, stronger effect = lower value 0.994 | S. cerevisiae deletion strains, locus YLR370C, strain arc18, stronger effect = lower value 0.971 | S. cerevisiae deletion strains, locus YLR371W, strain rom2, stronger effect = lower value 1.01 | S. cerevisiae deletion strains, locus YLR384C, strain iki3, stronger effect = lower value 0.988 | S. cerevisiae deletion strains, locus YLR418C, strain cdc73, stronger effect = lower value 1.02 | S. cerevisiae deletion strains, locus YML016C, strain PPZ1, stronger effect = lower value 0.988 | S. cerevisiae deletion strains, locus YML032C, strain rad52, stronger effect = lower value 1.03 | S. cerevisiae deletion strains, locus YML120C, strain ndi1, stronger effect = lower value 0.984 | S. cerevisiae deletion strains, locus YML124C, strain tub3, stronger effect = lower value 0.987 | S. cerevisiae deletion strains, locus YMR058W, strain fet3, stronger effect = lower value 0.984 | S. cerevisiae deletion strains, locus YMR078C, strain ctf18, stronger effect = lower value 0.968 | S. cerevisiae deletion strains, locus YMR125W, strain sto1, stronger effect = lower value 0.953 | S. cerevisiae deletion strains, locus YMR129W, stronger effect = lower value 0.978 | S. cerevisiae deletion strains, locus YMR205C, strain PFK2, stronger effect = lower value 0.987 | S. cerevisiae deletion strains, locus YMR223W, strain ubp8, stronger effect = lower value 1.01 | S. cerevisiae deletion strains, locus YMR231W, strain pep5, stronger effect = lower value 0.966 | S. cerevisiae deletion strains, locus YMR263W, strain SAP30, stronger effect = lower value 1 | S. cerevisiae deletion strains, locus YMR307W, strain GAS1, stronger effect = lower value 1 | S. cerevisiae deletion strains, locus YNL067W, strain RPL9B, stronger effect = lower value 1.02 | S. cerevisiae deletion strains, locus YNL071W, strain lat1, stronger effect = lower value 0.974 | S. cerevisiae deletion strains, locus YNL128W, strain TEP1, stronger effect = lower value 0.983 | S. cerevisiae deletion strains, locus YNL153C, strain GIM3, stronger effect = lower value 1.03 | S. cerevisiae deletion strains, locus YNL183C, strain NPR1, stronger effect = lower value 0.93 | S. cerevisiae deletion strains, locus YNL209W, strain ssb2, stronger effect = lower value 1.01 | S. cerevisiae deletion strains, locus YNL233W, strain BNI4, stronger effect = lower value 1.02 | S. cerevisiae deletion strains, locus YNL248C, strain rpa49, stronger effect = lower value 0.961 | S. cerevisiae deletion strains, locus YNL250W, strain rad50, stronger effect = lower value 0.968 | S. cerevisiae deletion strains, locus YNL271C, strain bni1, stronger effect = lower value 0.976 | S. cerevisiae deletion strains, locus YNL298W, strain CLA4, stronger effect = lower value 0.991 | S. cerevisiae deletion strains, locus YNL307C, strain MCK1, stronger effect = lower value 1 | S. cerevisiae deletion strains, locus YNL322C, strain KRE1 (second series), stronger effect = lower value 0.948 | S. cerevisiae deletion strains, locus YNR049C, strain mso1, stronger effect = lower value 0.967 | S. cerevisiae deletion strains, locus YNR052C, strain pop2, stronger effect = lower value 0.993 | S. cerevisiae deletion strains, locus YOL012C, strain htz1 0.904 | S. cerevisiae deletion strains, locus YOL147C, strain pex11, stronger effect = lower value 0.99 | S. cerevisiae deletion strains, locus YOR001W, strain rrp6, stronger effect = lower value 0.957 | S. cerevisiae deletion strains, locus YOR061W, strain CKA2, stronger effect = lower value 0.996 | S. cerevisiae deletion strains, locus YOR069W, strain VPS5, stronger effect = lower value 0.984 | S. cerevisiae deletion strains, locus YOR070C, strain gyp1, stronger effect = lower value 0.984 | S. cerevisiae deletion strains, locus YOR080W, strain dia2, stronger effect = lower value 0.971 | S. cerevisiae deletion strains, locus YOR083W, strain WHI5, stronger effect = lower value 1.01 | S. cerevisiae deletion strains, locus YOR106W, strain vam3, stronger effect = lower value 0.987 | S. cerevisiae deletion strains, locus YOR136W, strain idh2, stronger effect = lower value 0.975 | S. cerevisiae deletion strains, locus YOR144C, strain elg1, stronger effect = lower value 0.989 | S. cerevisiae deletion strains, locus YOR184W, strain ser1, stronger effect = lower value 0.917 | S. cerevisiae deletion strains, locus YOR231W, strain MKK1, stronger effect = lower value 0.99 | S. cerevisiae deletion strains, locus YOR265W, strain rbl2, stronger effect = lower value 0.961 | S. cerevisiae deletion strains, locus YOR270C, strain vph1, stronger effect = lower value 0.94 | S. cerevisiae deletion strains, locus YOR290C, strain snf2, stronger effect = lower value 0.994 | S. cerevisiae deletion strains, locus YOR316C, strain cot1, stronger effect = lower value 0.99 | S. cerevisiae deletion strains, locus YPL051W, strain arl3, stronger effect = lower value 0.997 | S. cerevisiae deletion strains, locus YPL078C, strain atp4, stronger effect = lower value 0.981 | S. cerevisiae deletion strains, locus YPL106C, strain sse1, stronger effect = lower value 1.02 | S. cerevisiae deletion strains, locus YPL240C, strain hsp82, stronger effect = lower value 0.968 | S. cerevisiae deletion strains, locus YPL256C, strain CLN2, stronger effect = lower value 1 | S. cerevisiae deletion strains, locus YPR119W, strain clb2, stronger effect = lower value 0.994 | S. cerevisiae deletion strains, locus YPR141C, strain kar3, stronger effect = lower value 0.982 | S. cerevisiae deletion strains, locus YPR163C, strain tif3, stronger effect = lower value 0.989 | S. cerevisiae deletion strains, locus YPR167C, strain met16, stronger effect = lower value 0.99 | S. cerevisiae deletion strains, strain wtn01, stronger effect = lower value 0.968 | S. cerevisiae strains, strain wild type, stronger effect = lower value 1.01
